Active and inactive are the calls of the source.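 The calls were made as follows, unless noted: active = fluorescence slope after compound addition differing from the mean of all screened samples at 99.7% confidence, in either direction; inactive = the rest.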
Assays:
[1] = inhibitors of TNFa-induced NFkB p65 translocation, primary screen, imaging, HUVEC, MLSMR starter and 10KST1 sets (AID 438;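 active = inhibition above 20% together with a positive visual image hit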;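 also: compound added about 3h40 before a 20 min TNFalpha stimulation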;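 as to inhibition: signal is the nuclear over cytoplasmic p65 intensity ratio per well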); conditions: HUVEC TNFa-induced p65 nuclear translocation; cell count: measured here: nuclei count (cytotoxicity indicator), at 2.08 µM; inhibition: at 2 µM, stronger effect = higher value, 0% TNFa-plus-vehicle, 100% no-TNFa wells
[2] = inhibitors of mutant huntingtin aggregation, primary screen, imaging, exon1htt(103Q)mCFP cells, high-content imaging (AID 483;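 active = visual image review flags a hit and inhibition of aggregation exceeds 20%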;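 also: compound exposure lasted 3 days before fixation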;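 as to nuclei count: percent of the per-plate median nuclei count of sample wells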); conditions: exon1htt(103Q)mCFP cell line, aggregate imaging, at 2 µM; inhibition of aggregation: stronger effect = higher value; nuclei count: measured here: cell count, toxicity
[3] = inhibitors of E-selectin induction by TNFa, primary screen, imaging, HUVEC, immunofluorescence, MLSMR starter and 10KST1 sets (AID 487;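 active = visually confirmed hit in the image check and inhibition above 20%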;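 as to inhibition: signal is fraction of cell area covered by stained E-selectin grains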;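 as to nuclei count: 100% = median nuclei count of all wells on the same plate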); conditions: HUVEC TNFalpha-induced E-selectin immunofluorescence imaging, at 2 µM; inhibition: stronger effect = higher value; nuclei count: measured here: cell number, toxicity
[4] = biological target: Voltage-gated potassium channel subunit beta-2 (Rattus norvegicus) (UniProt P62483); assay: KvBeta enzyme negative modulators, primary screen, biochemical, NADPH fluorescence (AID 622;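 active = fluorescence slope higher than the sample average by over 3 SD, cut at about -0.22 in these data, passing the limit was not always enough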;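 also: slope of raw intensity against log time taken from 70 to 1610 s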); conditions: recombinant KvBeta, 4-cyanobenzaldehyde reduction, at 10 µM, stronger effect = higher value
Voltage-gated potassium channel subunit beta-2 (Rattus norvegicus), sequence (P62483 whole entry, looked up): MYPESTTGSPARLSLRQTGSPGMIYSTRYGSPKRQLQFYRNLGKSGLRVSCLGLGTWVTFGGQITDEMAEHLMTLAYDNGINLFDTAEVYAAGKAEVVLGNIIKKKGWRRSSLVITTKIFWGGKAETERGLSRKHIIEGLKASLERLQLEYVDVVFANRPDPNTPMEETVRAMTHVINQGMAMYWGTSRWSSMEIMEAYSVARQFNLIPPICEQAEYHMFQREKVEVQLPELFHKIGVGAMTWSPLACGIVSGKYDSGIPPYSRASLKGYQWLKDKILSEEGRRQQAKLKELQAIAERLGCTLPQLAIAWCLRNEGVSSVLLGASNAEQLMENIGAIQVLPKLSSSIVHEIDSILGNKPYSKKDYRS

[5] = biological target: Voltage-gated potassium channel subunit beta-2 (Rattus norvegicus) (UniProt P62483); assay: KvBeta positive modulators, primary screen, biochemical, NADPH fluorescence (AID 623;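 active = NADPH fluorescence slope more negative than the mean of all samples by about 3 SD, 99.7% confidence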;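 also: fluorescence intensity change per second fitted from 20 to 320 s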); conditions: Recombinant KvBeta, NADPH fluorescence decrease slope, 10 min; at 10 µM; stronger effect = lower value
[6] = biological target: Alpha-2C adrenergic receptor (Homo sapiens) (UniProt P18825); assay: modulators of alpha2C/GIRK thallium flux, primary screen, cell-based, HEK293 alpha2C/GIRK1/2 (AID 624); conditions: thallium flux BTC fluorescence, at 10 µM, actives lie on both sides;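 also: slope of fluorescence ratio to pre-addition baseline per second over 15 to 24 s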
Alpha-2C adrenergic receptor (Homo sapiens), sequence (P18825 whole entry, looked up): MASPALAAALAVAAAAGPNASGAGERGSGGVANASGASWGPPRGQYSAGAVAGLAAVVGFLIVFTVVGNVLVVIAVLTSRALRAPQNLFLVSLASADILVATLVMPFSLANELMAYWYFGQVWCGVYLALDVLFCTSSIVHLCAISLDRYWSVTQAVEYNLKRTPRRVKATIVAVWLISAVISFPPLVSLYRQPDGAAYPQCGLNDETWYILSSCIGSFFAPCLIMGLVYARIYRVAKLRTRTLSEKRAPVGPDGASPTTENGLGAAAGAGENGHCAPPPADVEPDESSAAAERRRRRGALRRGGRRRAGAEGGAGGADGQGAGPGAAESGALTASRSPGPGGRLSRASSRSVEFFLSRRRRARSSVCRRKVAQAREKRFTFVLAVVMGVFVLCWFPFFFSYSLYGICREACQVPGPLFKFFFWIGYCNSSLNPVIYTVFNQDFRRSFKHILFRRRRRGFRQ

[7] = inhibitors of Sendai virus-induced IRF3 signaling, primary screen, TLR/RLR signaling modifier project, cell-based, Sendai virus stimulus, luciferase, 10K MLSCN set (AID 602276;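 active = inhibition at or above 50% at 10 µM; inactive = inhibition below 50%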;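 also: firefly luciferase from ISG56 promoter only with Renilla not read in this screen; 0% = Sendai virus plus DMSO and 100% = medium plus DMSO without virus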); conditions: HEK293 RL24 IRF3 luciferase reporter, at 10 µM, stronger effect = higher value
[8] = inhibitors of poly I:C-induced TLR3 signaling, primary screen, cell-based, poly I:C stimulus, luciferase, 10K MLSCN set (AID 602277;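 active = inhibition of the reporter signal at or above 50%; inactive = inhibition below 50%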); conditions: HEK293-TLR3 RL24 IRF3 luciferase reporter, at 10 µM, stronger effect = higher value

| SMILES | cell count [1] | inhibition [1] | inhibition of aggregation [2] | nuclei count [2] | inhibition [3] | nuclei count [3] | fluorescence slope [4] | NADPH fluorescence slope [5] | slope [6] | inhibition [7] | inhibition [8] |
| --- | --- | --- | --- | --- | --- | --- | --- | --- | --- | --- | --- |
| NC(=O)C1CCN(C(=S)c2cccs2)CC1 | 759 | 3.9% (inactive) | 12.1% (inactive) | 105% | -69.5% (inactive) | 107% | -0.49 (inactive) | -1.4e-06 (inactive) | 0.00525 (inactive) | 19.1% (inactive) | 30.8% (inactive) |
| CC(=O)NC(Cc1cc(C)ccc1C)C(=O)N1CCN(C(=O)Nc2ccc(C(C)=O)cc2)CC1 (centres undefined) | 324 | -2.1% (inactive) | -26% (inactive) | 106% | -23.1% (inactive) | 99.8% | -0.378 (inactive) | -4.4e-05 (inactive) | 0.00656 (inactive) | 2.34% (inactive) | -13% (inactive) |
| COc1ccccc1NC(=O)CSc1nnc(CC(=O)Nc2ccccc2)n1C | 455 | 4.9% (inactive) | -6.2% (inactive) | 89.5% | -44% (inactive) | 103% | -0.442 (inactive) | 3.5e-06 (inactive) | 0.0033 (inactive) | 8.73% (inactive) | 20.7% (inactive) |
| CCOC(=O)CN1C(=O)C2(OCCCO2)c2ccccc21 | 595 | -18.5% (inactive) | 3.3% (inactive) | 115% | -39.6% (inactive) | 96.5% | -0.454 (inactive) | -0.000151 (inactive) | 0.00617 (inactive) | 1.67% (inactive) | 18.4% (inactive) |
| COC(=O)c1ccccc1NC(=O)C1CC(=O)N(c2ccccc2)C1 (centres undefined) | 576 | -5.8% (inactive) | 13.9% (inactive) | 99.5% | -18.1% (inactive) | 106% | -0.496 (inactive) | -5.9e-05 (inactive) | 0.00531 (inactive) | 10.2% (inactive) | 6.98% (inactive) |
| COc1ccc(C(=O)N2CCN(S(=O)(=O)c3cc(Cl)ccc3OC)CC2)cc1 | 398 | 7.3% (inactive) | -29.4% (inactive) | 64.6% | -74.2% (inactive) | 106% | -0.368 (inactive) | -2.2e-05 (inactive) | 0.00259 (inactive) | 16.1% (inactive) | 18% (inactive) |
| CCCS(=O)(=O)N1CCN(C(=O)c2cccs2)CC1 | 559 | 7.2% (inactive) | 5.4% (inactive) | 91% | -58.9% (inactive) | 102% | -0.622 (inactive) | -3.8e-05 (inactive) | 0.00496 (inactive) | 13.1% (inactive) | 3.31% (inactive) |
| Cc1ccccc1-n1nnnc1SCC(=O)Nc1ccc(S(=O)(=O)N2CCCC2)cc1 | 675 | -5.5% (inactive) | 11% (inactive) | 96.4% | -1% (inactive) | 110% | -0.534 (inactive) | 1.4e-05 (inactive) | 0.00566 (inactive) | 23.8% (inactive) | 24.1% (inactive) |
| CCOC(=O)N1CCC(NC(=O)C2CCN(S(=O)(=O)c3cccc4cccnc34)CC2)CC1 | 595 | 1.8% (inactive) | -71.5% (inactive) | 11.3% | 9.6% (inactive) | 107% | -0.558 (inactive) | -2.8e-05 (inactive) | 0.00729 (inactive) | 12% (inactive) | 35.6% (inactive) |
| c1ccc(OCc2nc(-c3ccccc3)no2)cc1 | 300 | 2.6% (inactive) | 12.9% (inactive) | 87.7% | -72.6% (inactive) | 91.1% | -0.539 (inactive) | 4.5e-05 (inactive) | 0.0046 (inactive) | -80.4% (inactive) | -193% (inactive) |
| CCNCC(O)COCC(O)CNCC (centres undefined) | 493 | -5.5% (inactive) | -14.4% (inactive) | 84.2% | 4.5% (inactive) | 117% | -0.256 (inactive) | 8.5e-06 (inactive) | 0.0061 (inactive) | 13.1% (inactive) | 21.4% (inactive) |
| COc1cccc(-c2nnc(NC(C)=O)o2)c1 | 694 | 0.3% (inactive) | -16.5% (inactive) | 99.5% | -24.3% (inactive) | 118% | -0.407 (inactive) | -6.1e-05 (inactive) | 0.00477 (inactive) | -11% (inactive) | 6.47% (inactive) |
| Cc1[nH]c2ccccc2c(=O)c1CN1CCCCC1 | 400 | 2.1% (inactive) | -1.5% (inactive) | 111% | -47.3% (inactive) | 119% | -0.453 (inactive) | -5.7e-05 (inactive) | 0.00287 (inactive) | 6.83% (inactive) | 36.8% (inactive) |
| COc1cc2c(cc1OC)-c1nnc(C)n1C1(CCCC1)C2 | 849 | 2.9% (inactive) | -14.8% (inactive) | 132% | -70.9% (inactive) | 120% | -0.606 (inactive) | 3.2e-05 (inactive) | 0.00696 (inactive) | 10.3% (inactive) | 1.68% (inactive) |

From PubChem BioAssay
